The supplement of paper PMC8285479
Structures can show the parent of a compound that is named as a salt. ± gives the standard deviation of the averaged measurements. Whole data set: some 1,900 compounds, median “normalised cell viability (NPI; 0 = phenylarsine oxide control, 1 = DMSO control)” near 1, cut for the lowest 2% near 0.039. This excerpt belongs to a sample that is enriched for the lowest values.

Test system: NCI-H1944
Test: normalised cell viability (NPI; 0 = phenylarsine oxide control, 1 = DMSO control) (fraction of DMSO control); NCI-H1944 is a non-small cell lung cancer line; higher = more viable cells (less compound toxicity)
Details: 6 days
[1] = glucocorticoid arm: hydrocortisone 2.75 uM co-treatment, compound 1 µM
[2] = glucocorticoid arm: hydrocortisone 2.75 uM co-treatment, compound 5 µM
[3] = glucocorticoid arm: hydrocortisone 2.75 uM pre-treated 2 days and continued, compound 1 µM
[4] = glucocorticoid arm: hydrocortisone 2.75 uM pre-treated 2 days and continued, compound 5 µM
[5] = glucocorticoid arm: vehicle, compound 1 µM
[6] = glucocorticoid arm: vehicle, compound 5 µM
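Note: CTB read-out in 384-well plates, triplicate wells, NPI normalised per plate against 1 µM phenylarsine oxide (0) and 0.1% DMSO (1) controls.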

SMILES | normalised cell viability [1] | normalised cell viability [2] | normalised cell viability [3] | normalised cell viability [4] | normalised cell viability [5] | normalised cell viability [6]
COC(=O)C(C)(N)Cc1ccc(O)cc1 (racemic) [alpha-Methyl-DL-tyrosine methyl ester hydrochloride] | 1.004 ± 0.01 | 1.01 ± 0.034 | 1.01 ± 0.023 | 0.999 ± 0.011 | 0.9943 ± 0.0057 | 1.004 ± 0.0098
Cn1c(=O)c(F)c(Nc2ccc(I)cc2F)c2c(=O)n(C[C@@H](O)CO)cnc21 | 0.641 ± 0.035 | 0.629 ± 0.043 | 0.772 ± 0.028 | 0.757 ± 0.042 | 0.329 ± 0.013 | 0.226 ± 0.025
Cc1cc(C(=O)NOCCO)c(Nc2ccc(I)cc2F)n(C)c1=O | 0.614 ± 0.018 | 0.565 ± 0.035 | 0.66 ± 0.011 | 0.672 ± 0.037 | 0.286 ± 0.014 | 0.279 ± 0.013
CCCNC[C@H](O)COc1ccccc1C(=O)CCc1ccccc1 [(S)-(-)-propafenone hydrochloride] | 0.99967 ± 0.00058 | 0.9747 ± 0.0047 | 1.02 ± 0.026 | 1.02 ± 0.015 | 0.9967 ± 0.0058 | 0.995 ± 0.005
Cc1nc(C#Cc2ccnc(Cl)c2)c(C)n1-c1ccc(OC(F)(F)F)cc1 | 0.993 ± 0.021 | 0.992 ± 0.01 | 0.983 ± 0.015 | 0.9747 ± 0.004 | 1 ± 0.017 | 1 ± 0.014
O=S(=O)(NCCNCC=Cc1ccc(Br)cc1)c1cccc2cnccc12 | 0.985 ± 0.012 | 0.985 ± 0.025 | 1.03 ± 0.01 | 1.007 ± 0.0058 | 1.002 ± 0.0072 | 0.968 ± 0.016
Cc1ccccc1N1CCN(S(=O)(=O)C[C@]23CC[C@H](C[C@@H]2NC(=O)[C@@H](N)CCS(C)(=O)=O)C3(C)C)CC1 [L-368,899 hydrochloride] | 0.99 ± 0.017 | 0.986 ± 0.024 | 0.998 ± 0.013 | 1.01 ± 0.023 | 0.9847 ± 0.0035 | 0.9993 ± 0.0095
COC[C@H](NC(=O)c1cnc(C)s1)C(=O)N[C@@H](COC)C(=O)N[C@@H](Cc1ccccc1)C(=O)[C@@]1(C)CO1 [Oprozomib (ONX 0912)] | 0.208 ± 0.051 | 0.0253 ± 0.0081 | 0.7 ± 0.017 | 0.301 ± 0.021 | 0.0106 ± 0.0015 | 0.00109 ± 0.00065
CCC(=O)N1CCN(c2ccc(-n3c(=O)ccc4cnc5ccc(-c6cnc7ccccc7c6)cc5c43)cc2C(F)(F)F)CC1 [Torin 1] | 0.4 ± 0.0087 | 0.383 ± 0.013 | 0.532 ± 0.018 | 0.518 ± 0.022 | 0.223 ± 0.023 | 0.286 ± 0.01
Nc1ccc(-c2ccc3ncc4ccc(=O)n(-c5cccc(C(F)(F)F)c5)c4c3c2)cn1 [Torin 2] | 0.175 ± 0.0021 | 0.171 ± 0.0032 | 0.267 ± 0.012 | 0.299 ± 0.0097 | 0.0254 ± 0.002 | 0.0207 ± 0.0023
O=C(O)[C@H]1C[C@H](C(=O)O)N1 (relative stereo) [trans-Azetidine-2,4-dicarboxylic acid] | 1.007 ± 0.0058 | 1.007 ± 0.0058 | 1.005 ± 0.0087 | 1.01 | 0.9843 ± 0.0025 | 0.9883 ± 0.0091
CC(C)(C)c1cnc(CSc2cnc(NC(=O)C3CCNCC3)s2)o1 | 0.0382 ± 0.0034 | 0.036 ± 0.0061 | 0.148 ± 0.013 | 0.133 ± 0.018 | 0.00695 ± 0.0037 | 0.00933 ± 0.00035
C=C(C)C(CC=C(C)C)CC12CC(CC=C(C)C)C(C)(C)C(CC=C(C)C)(C(=O)C(=C(O)c3ccc(O)c(O)c3)C1=O)C2=O (centres undefined) [Garcinol] | 1 ± 0.012 | 1.01 ± 0.013 | 0.992 ± 0.014 | 0.997 ± 0.027 | 1.007 ± 0.0052 | 1.001 ± 0.01
O=[N+]([O-])c1ccc(-c2nc(-c3ccc(F)cc3)c(-c3ccncc3)[nH]2)cc1 | 0.976 ± 0.019 | 0.903 ± 0.014 | 0.9707 ± 0.008 | 0.865 ± 0.019 | 0.996 ± 0.004 | 0.962 ± 0.051
N#C/C(=C/c1ccc(O)c(O)c1)C(=O)NCc1ccccc1 [Tyrphostin AG 490] | 1.01 ± 0.016 | 1.03 ± 0.015 | 0.999 ± 0.028 | 1 ± 0.014 | 1.02 ± 0.01 | 1.02 ± 0.01
C[C@H](Cc1ccc(O)c(O)c1)[C@@H](C)Cc1ccc(O)c(O)c1 | 0.996 ± 0.013 | 1.02 ± 0.02 | 0.998 ± 0.013 | 1.04 ± 0.058 | 1.013 ± 0.0058 | 1.02 ± 0.011
CO/N=C(\C(=O)N[C@@H]1C(=O)N2C(C(=O)O)=C(CSc3nc(=O)c(O)nn3C)CS[C@H]12)c1csc(N)n1 [Ceftriaxone sodium salt] | 0.985 ± 0.0052 | 0.995 ± 0.025 | 0.849 ± 0.22 | 0.992 ± 0.0057 | 0.964 ± 0.0069 | 0.9743 ± 0.006
Oc1ccc2ccccc2c1SSc1c(O)ccc2ccccc12 | 1.03 ± 0.01 | 1.08 ± 0.021 | 1.017 ± 0.0058 | 1.01 ± 0.028 | 1.013 ± 0.0058 | 1.04 ± 0.01
CNc1nc(Nc2cnn(C3CCN(C4COC4)CC3F)c2Cl)ncc1C(F)(F)F (centres undefined) | 1.02 ± 0.01 | 1.05 ± 0.023 | 1.04 ± 0.01 | 1.05 ± 0.01 | 1.007 ± 0.0058 | 1.007 ± 0.0058
Cc1[nH]nc2ccc(-c3cncc(OC[C@@H](N)Cc4ccccc4)c3)cc12 | 0.452 ± 0.007 | 0.0555 ± 0.0049 | 0.792 ± 0.022 | 0.129 ± 0.0089 | 0.1 ± 0.012 | 0.0136 ± 0.0021
C#Cc1ccc2c(c1)C(=O)N(C)Cc1c(C(=O)OCCCOC(=O)c3ncn4c3CN(C)C(=O)c3cc(C#C)ccc3-4)ncn1-2 [Xli 093 hydrate] | 0.999 ± 0.011 | 1.01 ± 0.015 | 1 ± 0.013 | 1.01 | 0.99 ± 0.01 | 0.9967 ± 0.0015
CCN1CCN(Cc2ccc(-c3cc4c(N[C@H](C)c5ccccc5)ncnc4[nH]3)cc2)CC1 | 0.812 ± 0.041 | 0.693 ± 0.043 | 0.885 ± 0.014 | 0.752 ± 0.047 | 0.8103 ± 0.0047 | 0.6 ± 0.016
COc1cc(CC(=O)O)ccc1O [4-Hydroxy-3-methoxyphenylacetic acid] | 1.007 ± 0.0058 | 1.01 ± 0.014 | 1.01 ± 0.01 | 1.02 | 1.01 ± 0.01 | 1.01
COc1cc(OC)c(/C=C/S(=O)(=O)Cc2ccc(OC)c(NCC(=O)O)c2)c(OC)c1 | 0.307 ± 0.021 | 0.261 ± 0.026 | 0.572 ± 0.03 | 0.572 ± 0.051 | 0.0447 ± 0.0079 | 0.0341 ± 0.0062
